Measurements as given in PubChem BioAssay.
Inconclusive results are not listed. The source made the active and inactive calls.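 How the source made its calls, unless noted: active means viability increase at or above a cutoff of the median across tested compounds plus 3 SD (cut at about 8.5% in these data, passing the limit was not always enough); inconclusive means some gains above the cutoff, reason not given; inactive means the rest.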

Key:
[1] = Her2 expression decrease, cell viability multiplex – SKBR3 breast tumor cells, AlphaScreen, ATP viability, primary screen (AID 461;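 active means Her2 level under about 52% in both replicate screens, with viability over 70% of control, limit read from the data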;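 on Her2 level: lower value means less Her2 protein in the cells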;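 on viability: percent of carrier control wells set as 100% viability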); conditions: SKBR3 Her2 protein level, 18-24 h, measured here: SKBR3 viability, ATP luminescence, at 10 µM
[2] = biological target: Receptor tyrosine-protein kinase erbB-2 (Homo sapiens) (UniProt P04626); test: as above; conditions: 18-24 h, at 10 µM, stronger effect = lower value
[3] = reduced viability of SK-BR-3 breast cancer cells – cell-based, 24 h, human, pilot screen (AID 572;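 active means viability at or below 10% of carrier control in both of two separate runs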;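 further: compound exposure lasted between 18 and 24 h rather than exactly 24 h; 100% = carrier-treated control wells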); conditions: SK-BR-3 viability, CellTiter-Glo luminescence, at 10 µM, stronger effect = lower value
[4] = HUVEC growth inhibition – cell-based, human, primary screen (AID 575;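 active means viability at or below 30% in both replicate assays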;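 further: 100% = median of untreated cell wells with 0.1% DMSO on each plate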); conditions: HUVEC proliferation, CellTiter-Glo luminescence, 72 h; at 10 µM; stronger effect = lower value
[5] = H69AR cell proliferation blockers – human, duplicate replicates, primary screen (AID 580;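 active means viability at or under a set limit in both replicates, limit being median viability minus 3 SD, cut at about 48% in these data, passing the limit was not always enough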;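 further: 100% = mean luminescence of untreated wells and 0% = no signal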); conditions: H69AR lung tumor cells viability, ATP luminescence, 72 h; at 10 µM; stronger effect = lower value
[6] = MRP1 drug-resistance reversers in H69AR cells – cell-based, doxorubicin co-treatment, pilot screen (AID 601;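 active means viability loss from added drug above about 55%, and viability with drug at most 40%, in both replicates, limit read from the data, passing the limit was not always enough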); conditions: CellTiter-Glo, 72 h, at 10 µM; for differential viability (reversal): stronger effect = higher value
[7] = yeast transport mutant growth inhibition pilot in 384-well plates, post-Golgi transport modulator project (AID 636; in the data active means inhibition above about 31%); conditions: absorbance 615 nm, about 18 h, stronger effect = higher value
[8] = growth suppression of yeast trafficking mutant, preliminary HTS, modulators of trafficking downstream of Golgi apparatus project, 1536-format plate, OD 615 nm (AID 637; in the data active means inhibition above about 30%); conditions: yeast transport mutant growth, absorbance 615 nm, 18 h; stronger effect = higher value
[9] = S. cerevisiae growth inhibition in permissive medium (OD615), pilot counter-assay for S. cerevisiae lifespan shortening project, permissive growth control (AID 705;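 active means growth inhibition above 25% in both replicates, a cutoff set 3 SD above the mean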); conditions: OD615, 24 h, at 10 µM, stronger effect = higher value
[10] = S. cerevisiae growth inhibition in restrictive medium, OD615, pilot screen, restrictive growth control, yeast lifespan reduction project (AID 706;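 active means growth inhibition above a set limit, 3 SD over mean compound inhibition, in both replicates, cut at about 43% in these data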;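 further: modified DeaD lifespan yeast strain shifted to restrictive glucose medium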); conditions: OD615, 48 h, at 10 µM, stronger effect = higher value
[11] = doxorubicin toxicity protection in MRP-1 cells – H69AR cells, CellTiter-Glo, duplicate, MRP-1 activator project, pilot screen (AID 807); conditions: H69AR viability with doxorubicin, CellTiter-Glo luminescence; at 10 µM; stronger effect = higher value;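 further: compound pretreatment 18-22 h then 72 h combined with doxorubicin; 0% = doxorubicin alone and 100% = vehicle without doxorubicin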
[12] = viability of HCT116 without oncogenic beta-catenin – human colon tumor cells, pilot screen (AID 823;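 active means cell viability at or below a set limit in both duplicate runs, the limit being the all-compound median minus 4 SD, cut at about 23% in these data, passing the limit was not always enough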;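 further: 0% = wells killed by 20 µM Hyamine and 100% = untreated DMSO cell wells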); conditions: HCT116 beta-catenin knockout viability, CellTiter-Glo, 60 h; at 10 µM; stronger effect = lower value
[13] = viability of PTEN-null HCT116 cells – cell-based, HCT116 clonal line, CellTiter-Glo, pilot screen (AID 824;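 active means viability at or below 27.92% in each of two runs, the all-compound median minus 4 SD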;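 further: 0% = 20 µM Hyamine control and 100% = vehicle cell control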); conditions: HCT116 PTEN-deleted viability, 60 h, at 10 µM, stronger effect = lower value
[14] = RAM pathway blockade in budding yeast – dse1pr::URA3 reporter, 5-FOA selection, pilot screen (AID 869;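 active means inhibition over a set limit, the all-compound mean plus 3 SD, in both replicate runs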;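 further: 0% = DMSO wells with no growth and 100% = 10 µM 1-NA-PP1 with full growth; RAM network block rescues cells from 5-FOA so hits raise OD615 growth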); conditions: S. cerevisiae dse1pr::URA3 5-FOA growth, OD615, 2 d; at 10 µM; stronger effect = higher value; strain carries analog-sensitive mutant Cbk1 kinase
[15] = RAM signaling pathway blockade in yeast – S. cerevisiae, Pdr1DBD-CYC8 efflux-inhibited sensitized strain, primary screen (AID 1298;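 active means RAM network inhibition above 8.4% in each of two replicates, 3 SD over the compound average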;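 further: 0% = DMSO untreated cells without growth and 100% = 10 µM 1-NA-PP1 full growth; higher means more yeast growth rescued from 5-FOA killing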); conditions: S. cerevisiae cbk1-as DSE1-URA3 strain, 5-FOA growth OD615, 2 d; at 50 µM; stronger effect = higher value
[16] = H69AR cells + 2 uM doxorubicin, measured here: viability with 2 uM doxorubicin, stronger effect = lower value
[17] = H69AR cells, compound alone cytotoxicity

Receptor tyrosine-protein kinase erbB-2 (Homo sapiens), sequence (P04626 whole entry, looked up): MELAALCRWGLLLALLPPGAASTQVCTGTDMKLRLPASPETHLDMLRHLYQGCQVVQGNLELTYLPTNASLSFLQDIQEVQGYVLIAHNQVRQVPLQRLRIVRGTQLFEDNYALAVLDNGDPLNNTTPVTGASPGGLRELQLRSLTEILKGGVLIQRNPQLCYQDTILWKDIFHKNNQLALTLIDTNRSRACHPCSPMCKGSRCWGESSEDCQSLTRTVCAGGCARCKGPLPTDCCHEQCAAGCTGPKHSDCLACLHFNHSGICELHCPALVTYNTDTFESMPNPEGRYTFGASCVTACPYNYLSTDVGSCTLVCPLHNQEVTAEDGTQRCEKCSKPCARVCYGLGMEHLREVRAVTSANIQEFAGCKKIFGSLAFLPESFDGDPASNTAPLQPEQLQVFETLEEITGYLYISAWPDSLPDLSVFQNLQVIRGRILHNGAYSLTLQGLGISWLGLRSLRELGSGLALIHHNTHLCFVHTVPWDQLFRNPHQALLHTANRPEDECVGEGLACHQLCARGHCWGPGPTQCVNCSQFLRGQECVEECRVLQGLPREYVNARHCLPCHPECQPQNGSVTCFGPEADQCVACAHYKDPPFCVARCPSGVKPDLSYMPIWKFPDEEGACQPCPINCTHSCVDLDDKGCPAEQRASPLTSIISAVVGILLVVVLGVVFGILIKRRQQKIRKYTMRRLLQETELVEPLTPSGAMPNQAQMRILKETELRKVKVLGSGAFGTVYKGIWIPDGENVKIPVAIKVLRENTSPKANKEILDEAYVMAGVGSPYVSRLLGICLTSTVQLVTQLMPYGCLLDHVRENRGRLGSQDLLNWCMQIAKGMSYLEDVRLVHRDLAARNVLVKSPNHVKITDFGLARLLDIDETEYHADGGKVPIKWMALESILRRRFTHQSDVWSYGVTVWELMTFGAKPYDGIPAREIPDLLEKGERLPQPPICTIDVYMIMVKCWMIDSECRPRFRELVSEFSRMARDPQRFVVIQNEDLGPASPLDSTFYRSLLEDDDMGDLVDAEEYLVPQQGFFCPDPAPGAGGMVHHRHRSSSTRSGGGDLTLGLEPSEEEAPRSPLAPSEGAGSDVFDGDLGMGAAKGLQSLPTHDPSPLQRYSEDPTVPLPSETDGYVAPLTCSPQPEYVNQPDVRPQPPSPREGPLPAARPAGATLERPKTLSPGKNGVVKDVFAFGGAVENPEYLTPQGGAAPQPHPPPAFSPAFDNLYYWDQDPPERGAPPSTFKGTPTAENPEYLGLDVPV

Structure (SMILES) | viability [1] [%] | Her2 level [2] | viability [3] | viability [4] | viability [5] | differential viability (reversal) ([6]; H69AR cells + 2 uM doxorubicin) | viability [6, 16] [%] | viability [6, 17] [%] | inhibition [7] | inhibition [8] | growth inhibition [9] | growth inhibition [10] | viability increase [11] | viability [12] | viability [13] | inhibition [14] | RAM network inhibition [15]
CCOC(=O)c1cccc(NC2c3ccccc3C(=O)N2Cc2ccco2)c1 (stereo not given) | 98.5 | 98% (inactive) | 98.5% (inactive) | 76.2% (inactive) | 82.1% (inactive) | -6.29% (inactive) | 88.4 | 82.1 | -3.6% (inactive) | -0.83% (inactive) | 2.55% (inactive) | 1.38% (inactive) | -5.15% (inactive) | 64.7% (inactive) | 74.6% (inactive) | 2.4% (inactive) | 8.31% (inactive)
Cc1nc2ccc(C(=O)c3ccccc3)cc2[nH]1 | 102 | 82% (inactive) | 102% (inactive) | 110% (inactive) | 94.2% (inactive) | 2.49% (inactive) | 91.7 | 94.2 | -3.64% (inactive) | 0.33% (inactive) | -6.26% (inactive) | 2.11% (inactive) | 0.26% (inactive) | 99.4% (inactive) | 100% (inactive) | 1.42% (inactive) | 5% (inactive)
COc1ccccc1NC(=O)N(C1CCCC1)C1CCN(C(C)=O)CC1 | 77.5 | 89.5% (inactive) | 77.5% (inactive) | 112% (inactive) | 88.3% (inactive) | 0.61% (inactive) | 87.6 | 88.3 | 0.77% (inactive) | -8.83% (inactive) | -2.26% (inactive) | -27.4% (inactive) | -2.01% (inactive) | 92.4% (inactive) | 94.7% (inactive) | 0.72% (inactive) | 5% (inactive)
C=CCc1ccccc1OCCCCN1CCCC1 | 70.5 | 101% (inactive) | 70.5% (inactive) | 77.1% (inactive) | 83.3% (inactive) | -1.74% (inactive) | 85.1 | 83.3 | -9.05% (inactive) | -1.31% (inactive) | 7.25% (inactive) | -3.4% (inactive) | -7.03% (inactive) | 77.1% (inactive) | 80.8% (inactive) | 0.91% (inactive) | 1.88% (inactive)
CCCN1CC23C=CC(O2)C(C(=O)O)C3C1=O (stereo not given) | 81.5 | 94% (inactive) | 81.5% (inactive) | 85.4% (inactive) | 98.1% (inactive) | -1.58% (inactive) | 99.7 | 98.1 | -3.87% (inactive) | 0.16% (inactive) | -2.17% (inactive) | 2.93% (inactive) | -0.49% (inactive) | 100% (inactive) | 101% (inactive) | 1.96% (inactive) | -1.04% (inactive)
COc1ccc(NC(=O)NCCN2C(=O)C3C4C=CC(C4)C3C2=O)cc1 (stereo not given) | 96 | 91% (inactive) | 96% (inactive) | 100% (inactive) | 101% (inactive) | 3.28% (inactive) | 97.5 | 101 | -1.33% (inactive) | 0.33% (inactive) | -5.58% (inactive) | 10.4% (inactive) | -0.53% (inactive) | 99.1% (inactive) | 94.5% (inactive) | 1.5% (inactive) | -1.15% (inactive)
COc1ccc(-c2noc(COc3ccc(Cl)c(C)c3)n2)cc1 | 91 | 115% (inactive) | 91% (inactive) | 99.6% (inactive) | 88.4% (inactive) | 4.7% (inactive) | 83.7 | 88.4 | -5.07% (inactive) | -7.38% (inactive) | -7.56% (inactive) | -29% (inactive) | 0.12% (inactive) | 101% (inactive) | 91.5% (inactive) | 6.36% (active) | 8.54% (inactive)
CCOC(=O)c1sc2nc(NC(=O)C(C)(C)C)sc2c1C | 104 | 75.5% (inactive) | 104% (inactive) | 62.8% (inactive) | 79.3% (inactive) | 11.9% (inactive) | 67.5 | 79.3 | -3.73% (inactive) | -4.59% (inactive) | -1.74% (inactive) | 5.62% (inactive) | -4.43% (inactive) | 74.5% (inactive) | 74% (inactive) | -0.52% (inactive) | 3.13% (inactive)
CCOC(=O)C1=C(C)N(C)C(=O)NC1c1cccc(O)c1 (stereo not given) | 102 | 85% (inactive) | 102% (inactive) | 90.1% (inactive) | 86.9% (inactive) | -13.7% (inactive) | 101 | 86.9 | -0.9% (inactive) | -6.5% (inactive) | -6.63% (inactive) | 4.03% (inactive) | -0.55% (inactive) | 99.2% (inactive) | 95.9% (inactive) | -0.435% (inactive) | -0.57% (inactive)
CCOC(=O)N1CCC(c2cc(=O)n3[nH]cc(C(=O)OC)c3n2)CC1 | 94.5 | 101% (inactive) | 94.5% (inactive) | 92.1% (inactive) | 92.2% (inactive) | 9.5% (inactive) | 82.7 | 92.2 | -4% (inactive) | 0.83% (inactive) | 2.45% (inactive) | 9.29% (inactive) | -0.6% (inactive) | 88.8% (inactive) | 101% (inactive) | 0.045% (inactive) | 0.56% (inactive)
